Measurements published in the supplement of paper PMC8728848.
The full list was thinned out, with the strongest signals kept by preference.

Assays:
Assay in all cases: glycan array binding signal (z-score within array); higher = stronger binding
Settings in all cases: glycan notation: IUPAC condensed, linker removed
Fuc(a1-2)Gal(b1-3)GalNAc = molecular target: Fuc(a1-2)Gal(b1-3)GalNAc
Method in brief: (§1)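 Columns mapping to the same glycan were averaged after glycan names were converted to IUPAC-condensed notation. The data come from 3228 arrays in the Consortium for Functional Glycomics database, limited to those with an available protein sequence. Binding is reported as a within-array Z-score averaged across arrays of one protein sequence and across linkers.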

Fuc(a1-2)Gal(b1-4)GlcNAc = molecular target: Fuc(a1-2)Gal(b1-4)GlcNAc
Method in brief: as §1

[1] = molecular target: Fuc(a1-2)Gal(b1-4)GlcNAc(b1-3)Gal(b1-4)GlcNAc
Method in brief: as §1

[2] = molecular target: Fuc(a1-2)[Gal(a1-3)]Gal(b1-4)[Fuc(a1-3)]GlcNAc
Method in brief: as §1

[3] = molecular target: Gal(b1-3)GalNAc(b1-4)Gal(b1-4)Glc
Method in brief: as §1

[4] = molecular target: Gal(b1-3)[Fuc(a1-4)]GlcNAc(b1-3)Gal(b1-4)GlcNAc
Method in brief: as §1

Gal(b1-4)Glc = molecular target: Gal(b1-4)Glc
Method in brief: as §1

[5] = molecular target: Gal(b1-4)GlcNAc(b1-3)Gal(b1-4)Glc
Method in brief: as §1

[6] = molecular target: Gal(b1-4)GlcNAc(b1-3)Gal(b1-4)GlcNAc(b1-3)Gal(b1-4)GlcNAc
Method in brief: as §1

[7] = molecular target: Gal(b1-4)GlcNAc(b1-3)GalNAc
Method in brief: as §1

[8] = molecular target: GlcNAc(b1-4)GlcNAc(b1-4)GlcNAc(b1-4)GlcNAc(b1-4)GlcNAc(b1-4)GlcNAc
Method in brief: as §1

[9] = molecular target: Neu5Ac(a2-3)Gal(b1-3)[Fuc(a1-4)]GlcNAc(b1-3)Gal(b1-4)[Fuc(a1-3)]GlcNAc
Method in brief: as §1

[10] = molecular target: Neu5Ac(a2-3)GalNAc(b1-4)GlcNAc
Method in brief: as §1

[11] = molecular target: Neu5Ac(a2-6)Gal(b1-4)GlcNAc(b1-3)Gal(b1-4)[Fuc(a1-3)]GlcNAc(b1-3)Gal(b1-4)[Fuc(a1-3)]GlcNAc
Method in brief: as §1

[12] = molecular target: Neu5Gc(a2-3)Gal(b1-3)[Fuc(a1-4)]GlcNAc
Method in brief: as §1

Neu5Gc(a2-3)Gal(b1-4)Glc = molecular target: Neu5Gc(a2-3)Gal(b1-4)Glc
Method in brief: as §1

[13] = molecular target: Fuc(a1-2)Gal(b1-3)GalNAc(b1-4)[Neu5Ac(a2-3)]Gal(b1-4)Glc
Method in brief: as §1

[14] = molecular target: Fuc(a1-2)Gal6S(b1-4)GlcNAc
Method in brief: as §1

[15] = molecular target: Fuc(a1-3)[Gal(b1-4)]GlcNAc(b1-4)Gal(b1-4)[Fuc(a1-3)]GlcNAc(b1-4)Gal(b1-4)[Fuc(a1-3)]GlcNAc
Method in brief: as §1

[16] = molecular target: Fuc(a1-3)[Gal(b1-4)]GlcNAc6S
Method in brief: as §1

[17] = molecular target: Fuc(a1-3)[GalNAc(b1-4)]Gal(b1-4)GlcNAc
Method in brief: as §1

[18] = molecular target: Gal(a1-3)Gal(b1-4)[Fuc(a1-3)]GalNAc
Method in brief: as §1

Gal3S(b1-4)GlcNAc6S = molecular target: Gal3S(b1-4)GlcNAc6S
Method in brief: as §1

Gal6S(b1-4)Glc6S = molecular target: Gal6S(b1-4)Glc6S
Method in brief: as §1

Gal6S(b1-4)GlcNAc = molecular target: Gal6S(b1-4)GlcNAc
Method in brief: as §1

Glc(b1-6)Glc = molecular target: Glc(b1-6)Glc
Method in brief: as §1

[19] = molecular target: GlcNAc(a1-6)Gal(b1-4)GlcNAc
Method in brief: as §1

[20] = molecular target: GlcNAc(b1-3)Gal(b1-4)GlcNAc(b1-3)Gal(b1-4)GlcNAc
Method in brief: as §1

[21] = molecular target: GlcNAc(b1-3)[GlcNAc(b1-6)]GlcNAc
Method in brief: as §1

[22] = molecular target: GlcNAc(b1-4)Gal(b1-4)GlcNAc
Method in brief: as §1

[23] = molecular target: GlcNAc(b1-4)[GlcNAc(b1-6)]GalNAc
Method in brief: as §1

Kdn(a2-3)Gal(b1-4)GlcNAc = molecular target: Kdn(a2-3)Gal(b1-4)GlcNAc
Method in brief: as §1

[24] = molecular target: Man(a1-2)Man(a1-2)Man(a1-3)[Man(a1-2)Man(a1-6)[Man(a1-3)]Man(a1-6)]Man(b1-4)GlcNAc(b1-4)GlcNAc
Method in brief: as §1

[25] = molecular target: Neu5Ac(a2-3)Gal(b1-3)GlcNAc
Method in brief: as §1

[26] = molecular target: Neu5Ac(a2-3)Gal(b1-4)[Fuc(a1-3)]GlcNAc(b1-3)Gal(b1-4)GlcNAc
Method in brief: as §1

[27] = molecular target: Neu5Ac(a2-8)Neu5Ac(a2-8)Neu5Ac(a2-3)[GalNAc(b1-4)]Gal(b1-4)Glc
Method in brief: as §1

[28] = molecular target: Neu5Gc(a2-3)Gal(b1-4)GlcNAc
Method in brief: as §1

Binder | glycan array binding signal (z-score) (Fuc(a1-2)Gal(b1-3)GalNAc) | glycan array binding signal (z-score) (Fuc(a1-2)Gal(b1-4)GlcNAc) | glycan array binding signal (z-score) [1] | glycan array binding signal (z-score) [2] | glycan array binding signal (z-score) [3] | glycan array binding signal (z-score) [4] | glycan array binding signal (z-score) (Gal(b1-4)Glc) | glycan array binding signal (z-score) [5] | glycan array binding signal (z-score) [6] | glycan array binding signal (z-score) [7] | glycan array binding signal (z-score) [8] | glycan array binding signal (z-score) [9] | glycan array binding signal (z-score) [10] | glycan array binding signal (z-score) [11] | glycan array binding signal (z-score) [12] | glycan array binding signal (z-score) (Neu5Gc(a2-3)Gal(b1-4)Glc) | glycan array binding signal (z-score) [13] | glycan array binding signal (z-score) [14] | glycan array binding signal (z-score) [15] | glycan array binding signal (z-score) [16] | glycan array binding signal (z-score) [17] | glycan array binding signal (z-score) [18] | glycan array binding signal (z-score) (Gal3S(b1-4)GlcNAc6S) | glycan array binding signal (z-score) (Gal6S(b1-4)Glc6S) | glycan array binding signal (z-score) (Gal6S(b1-4)GlcNAc) | glycan array binding signal (z-score) (Glc(b1-6)Glc) | glycan array binding signal (z-score) [19] | glycan array binding signal (z-score) [20] | glycan array binding signal (z-score) [21] | glycan array binding signal (z-score) [22] | glycan array binding signal (z-score) [23] | glycan array binding signal (z-score) (Kdn(a2-3)Gal(b1-4)GlcNAc) | glycan array binding signal (z-score) [24] | glycan array binding signal (z-score) [25] | glycan array binding signal (z-score) [26] | glycan array binding signal (z-score) [27] | glycan array binding signal (z-score) [28]
STA (Solanum tuberosum), Q9S8M0 (protein) NASPPSPSPLPYPQCGMKKGGGKCIKTGECCSIWGWCGTTNAYCSPGYCQKQCPGPYPEGRCGWQANGKSCPTGTGQCCSNGGWCGTTSDYCASKNCQSQCKLPSPPPPPPPPSPPPPSPPSPPPPSPPPPPPPSPPPPSPPPPSPSPPPPPASPPPPPPALPYPQCGIKKGGGKCIKTGECCSIWGWCGTTNAYCSPGYCQKQCPGPYPEGRCGWQANGKSCPTGTGHCCSNAGWCGTTSDYCAPVNCQAQCNTTTLTSPIKNRMRGIESFMLNVV | -0.582 | 2.12 | 2.12 | -0.593 | -0.595 | -0.584 | -0.586 | 1.35 | 2.26 | -0.564 | 2.18 | -0.589 | 2.22 | -0.578 | -0.58 | -0.591 | – | – | – | – | – | – | – | – | – | – | – | – | – | – | – | – | – | – | – | – | –
KCR (Mus musculus), P70194 (protein) MKEAELNRDMARYCTDNQCVSLQPQGLGPKSAALMAPRTLRHVQVILALMVVTVIFSLLALFVVASQPWRPEWNKEPPSLLLRGSNNSGHDNHSQFVRETEMQVAIQRLRDYEENSSSCHKEVQILKYQMDNVSSLVQLLGSHLEDVNADILQTKDVLKESGALALETQALRSSLEVASADIHSLRGDLEKANAMTSQTRGLLKSSTENTSAELHVLGRGLEEAQSEIQALRGSLQSANDLSSQTQGFLQHSMDNISAQIQTVRDGMERAGEKMNSLKKELETLTAQTQKANGHLEQTDAQIQGLKAELKSTSSLNSRIEVVNGQMKDASRELQTLRRDLSDVSALKSNVQMLQSNLQRAKTEMQTLKADLQATKALTAKIQGEQNRLGALQEAVAAQKQEQKTQNQVLQLIAQNWKYFNGNFYYFSRDKKPWREAEKFCTSQGAHLASVTSQEEQAFLVQTTSSGDHWIGLTDQGTEGIWRWVDGTPFNNAQSKGFWGKNQPDNWRHRNGEREDCVHVRQQWNDMACGSSYPWVCKKSTGWSAARVG | -0.72 | – | -0.635 | – | – | – | – | – | – | – | – | – | – | – | – | – | -0.426 | 0.367 | 4.39 | 3.94 | 3.06 | 0.117 | 0.95 | 2.48 | 0.769 | -0.566 | 2.47 | -0.465 | -0.721 | -0.82 | -0.917 | -0.623 | -0.336 | -0.592 | 0.119 | 0.254 | -0.288
